In publication PMC4336329 (PLoS ONE, 2015):
About 14,000 (4.5%) of roughly 310,000 compounds showed an effect of 50% or more. The effect is printed as a negative number. The sample as a whole holds a higher share of strong results than the screen did.

Biological target: human ether-à-go-go-related gene (hERG) potassium channel (human, UniProt Q12809)
Assay: primary screen, population patch clamp on CHO cells stably expressing hERG; higher = less effect of the substance
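Further: peak tail current of the secondary pulse compared with the same well before compound.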

Sequence of human ether-à-go-go-related gene (hERG) potassium channel (Q12809 whole entry, looked up): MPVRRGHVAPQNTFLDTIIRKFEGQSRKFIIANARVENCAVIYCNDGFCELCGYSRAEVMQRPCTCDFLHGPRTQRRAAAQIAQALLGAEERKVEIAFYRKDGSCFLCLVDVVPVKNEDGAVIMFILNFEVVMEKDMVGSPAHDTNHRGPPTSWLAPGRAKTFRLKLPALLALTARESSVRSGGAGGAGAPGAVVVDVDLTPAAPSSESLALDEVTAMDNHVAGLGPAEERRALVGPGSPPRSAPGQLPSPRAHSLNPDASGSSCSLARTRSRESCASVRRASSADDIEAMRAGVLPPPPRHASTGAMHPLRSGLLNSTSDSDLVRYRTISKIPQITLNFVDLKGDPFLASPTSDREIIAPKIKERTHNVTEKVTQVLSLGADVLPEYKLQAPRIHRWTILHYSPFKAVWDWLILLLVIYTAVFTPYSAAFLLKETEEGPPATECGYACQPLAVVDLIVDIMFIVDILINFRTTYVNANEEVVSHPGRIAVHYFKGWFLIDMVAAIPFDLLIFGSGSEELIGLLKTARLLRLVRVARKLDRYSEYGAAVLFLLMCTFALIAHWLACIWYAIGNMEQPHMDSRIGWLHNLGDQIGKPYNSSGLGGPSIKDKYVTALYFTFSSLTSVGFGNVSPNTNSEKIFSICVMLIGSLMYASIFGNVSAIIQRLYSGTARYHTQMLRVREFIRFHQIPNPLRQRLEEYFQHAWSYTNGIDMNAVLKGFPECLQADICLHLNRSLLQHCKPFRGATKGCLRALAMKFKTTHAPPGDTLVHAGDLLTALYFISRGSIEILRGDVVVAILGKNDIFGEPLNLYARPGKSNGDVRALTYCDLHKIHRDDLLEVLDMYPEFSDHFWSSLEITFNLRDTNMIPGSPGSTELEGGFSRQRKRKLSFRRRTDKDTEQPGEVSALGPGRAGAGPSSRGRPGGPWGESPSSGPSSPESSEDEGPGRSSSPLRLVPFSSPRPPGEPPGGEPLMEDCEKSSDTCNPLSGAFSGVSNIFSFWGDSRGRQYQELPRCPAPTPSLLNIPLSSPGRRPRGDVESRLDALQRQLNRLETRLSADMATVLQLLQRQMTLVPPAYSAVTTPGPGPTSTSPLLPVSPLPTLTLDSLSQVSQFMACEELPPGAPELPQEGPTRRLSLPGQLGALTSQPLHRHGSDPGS

Structure (SMILES) | hERG current change (%, negative = inhibition) at 10uM
COc1cccc(NS(=O)(=O)c2c(C)n(C)c(=O)n(C)c2=O)c1 | -19.9%
CN(CCOc1ccc(F)cc1)Cc1ccccc1.O=C(O)C(=O)O | -23.3%
CCOCCN1CCN(c2c(C)c(C)nc3cc(-c4cc(OC)cc(OC)c4)nn23)CC1 | -73.3%
COCCC1CCCCN1Cc1cn(-c2ccccc2)nc1-c1ccc2c(c1)OCO2 (stereo not shown) | -55.8%
CC1CC(C)CN(S(=O)(=O)c2ccc3c(c2)oc(=O)n3CC(=O)NCc2cccnc2)C1 (stereo not shown) | -17.2%
COc1ccccc1N1C(=O)CC(Sc2ccccc2N)C1=O (stereo not shown) | 0.966%
O=C1c2ccccc2C(=O)N1CCCc1c[nH]c2ccc(Cl)cc12 | -19.3%
O=C1NC(=O)[C@]2(Cc3ccccc3N3CCN(c4ccccc4)CC32)C(=O)N1c1ccccc1 (stereo partly shown) | -7.93%
Nc1nc2ccccc2n1CCN1CCCC1 | 6.04%
COc1cc(/C=C/c2ccc3c(Br)cc(Br)c(O)c3n2)ccc1O | 17.2%
CC(Oc1ccc(F)cc1F)C(=O)NNC(=S)NCC1CCCO1 (stereo not shown) | 9.12%
COc1ccc(S(=O)(=O)N2CCC3(CC2)OCCN3S(=O)(=O)c2cccs2)cc1 | -23.8%
O=C(c1ccc(Br)o1)N1CCN(c2ccc3nnc(-c4ccccc4)n3n2)CC1 | -79.1%
COc1ccc(-c2nnc3n2CCCCC3)cc1 | 19.9%
COC(=O)c1sccc1NC(=O)c1c(F)c(F)c(F)c(F)c1F | 27%
CC(=O)CSc1ncnc2c1cnn2-c1ccccc1 | 12.6%
CCC(NC(=O)c1ccccc1NC(=O)c1ccccc1)C(=O)OC (stereo not shown) | 11.3%
O=S(=O)(N1CCCCC1)N1CCN(c2ccc(F)cc2)CC1 | -35.9%
CC(C)(C)C(=O)NCCCNc1ccc([N+](=O)[O-])cc1 | -24.7%
COC(=O)c1ccc(NC(=O)C23CC4CC(C2)CC(n2cncn2)(C4)C3)cc1 | -22%
COc1ccc(CC(=O)Nc2cc(C)on2)cc1OC | 2.2%
COc1cccc(CNS(=O)(=O)c2c(C)nc3sccn3c2=O)c1 | -13.6%
CCn1c(CCNC(=O)c2ccc(OC)cc2)nnc1SCc1ccc(Cl)c(Cl)c1 | -61.8%

Structure (SMILES) | hERG current change (%, negative = inhibition) at 10uM
COc1ccc(C2C3=C(CC(C)(C)CC3=O)Oc3ncn(CCO)c(=N)c32)cc1OC (stereo not shown) | -24.5%
CC(=O)c1sc(NC(=O)c2ccc(COc3ccccc3Cl)o2)nc1C | 33.5%
CCOC(=O)c1cc(C)sc1NC(=O)CSc1nccn1C | -19.9%
C=CCn1c(SCc2ccccc2)nc2scc(-c3ccc(C)o3)c2c1=O | 8.76%
O=C(CCC1N=C2c3ccccc3N=C(SCC(=O)NCc3ccco3)N2C1=O)NCc1ccco1 (stereo not shown) | 12.7%
Cc1occc1-c1nnc(SCC(=O)NC(C)(C)C)n1C(C)c1ccccc1 (stereo not shown) | -11.8%
CCOc1ccc(CN2CCN(Cc3cc4ccccc4o3)CC2CCO)cc1 (stereo not shown) | -80.4%
COc1ccc(CC(=O)NCc2ccc(F)cc2)cc1S(=O)(=O)N1CCOCC1 | -8.29%
CC(=O)Nc1ccc(NC(=O)CSc2ccc(-c3cccnc3)nn2)cc1 | 24.7%
FC(F)(F)c1ccc(N2CCOCC2)c(Nc2nc3ccccc3n3cnnc23)c1 | 7.53%
COc1ccc(NC(=O)CCN2CCN(S(=O)(=O)c3ccc(OC)cc3)CC2)cc1 | -25%
CCC1CCCCN1CCCNC(=O)c1ccc2c(c1)NC(=O)CS2 (stereo not shown) | 4.27%
Cc1ccc(C)c(OCC(O)CN2CCC(CN3C(=O)c4cccc5cccc(c45)C3=O)CC2)c1.Cl (stereo not shown) | -68.2%
CSC(=Nc1ccccc1)Nc1ccccc1 | -15.8%
COC(=O)c1ccc(N2CCN(c3ccccc3)CC2)c(NC(=O)C2CC2)c1 | -35.6%
O=C(C1CCCN(Cc2ccncc2)C1)N1CCc2ccccc2C1.O=C(O)C(=O)O (stereo not shown) | -19.2%
CCc1ccc(-c2cc(C)no2)cc1S(=O)(=O)NCCCN1CCN(c2ccccc2)CC1 | 1.91%
O=C(N=C1c2ccccc2CN1c1ccccc1)c1cccc([N+](=O)[O-])c1 | -1.72%
O=C(c1ccc(Cl)cc1)N1CCC(O)(CSc2ccc(Cl)cc2)CC1 | -44.4%
Cc1ccc(N2CC(C(=O)NCCS(=O)(=O)N3CCN(c4ccccc4F)CC3)CC2=O)cc1 (stereo not shown) | 13.2%
CCOC(=O)C1=C[C@]2(CC)CCCN3CCc4c(n1c1ccccc41)[C@@H]32 | -91.8%
O=C(NCc1ccncc1)C1CCCN(S(=O)(=O)c2cc(Cl)ccc2Cl)C1 (stereo not shown) | -61.2%
CCc1cc(=O)oc2c(C)c(OCC(=O)NCCCN3CCOCC3)ccc12 | -31.8%

Structure (SMILES) | hERG current change (%, negative = inhibition) at 10uM
COc1ccc(/C=C/CN2CCC(Oc3ccc(C(=O)N4CCCCC4)cc3)CC2)cc1 | -53.6%
CC(=O)C1C(c2cccc(F)c2)c2c(n[nH]c2C)CC1(C)O (stereo not shown) | 15.7%
CN(C)C(=O)c1cc(Cl)ccc1Sc1cc(Cl)ccc1Cl | -6.03%
Cc1c(C(=O)NCCN2CCOCC2)sc2nc(-c3ccc(F)cc3)cn12 | -23.6%
COc1ccc(C(=O)N2CCC(C(=O)Nc3ccc(C)cc3)CC2)cc1 | -75.9%
CCc1cc(C(=O)N2CCN(C(=O)c3ccco3)CC2)sc1C | 10.6%
O=C(CCCNC(=O)/C(=C/c1ccc(Br)cc1)NC(=O)c1ccccc1)OCc1ccccc1 | -38.8%
Cc1ccc(C)c(NC(=O)c2cc(S(=O)(=O)N3CCCCC3)ccc2N2CCOCC2)c1 | -62.7%
Cc1nnsc1C(=O)NNS(=O)(=O)c1ccccc1 | 8.81%
CC(=O)N1CCc2cc(Br)cc(S(=O)(=O)NCCCN3CCC(C)CC3)c21 | -16.8%
COc1ccc(-c2cc(C(=O)NCc3cccs3)no2)cc1 | 7.1%
O=C(NCc1ccco1)/C(=C\c1cccs1)NC(=O)c1cccs1 | 6.26%
COC(=O)c1ccc(NC(=O)CSc2nn3c(=O)c(C)nnc3s2)cc1 | 7.44%
Cc1cccc(-c2nc(CS(=O)CC(=O)N3CC(C)CC(C)C3)c(C)o2)c1 (stereo not shown) | -25.3%
CCc1ccccc1N1CCN(S(=O)(=O)c2ccc(F)c(C)c2)CC1 | 4.43%
COc1ccc(-n2c(=O)c(NC(=O)c3ccccc3)c3n(c2=S)CCCCC3)cc1 | -3.03%
O=C1c2cccc3cccc(c23)C(=O)N1CC1CCN(S(=O)(=O)c2ccc(F)cc2)CC1 | 2.54%
Clc1c(-c2nnc3n2CCC3)sc2ccccc12 | 10.4%
CC(=O)N1N=C(c2cccs2)CC1c1cccc([N+](=O)[O-])c1 (stereo not shown) | -51.6%
CCn1c(CCNC(=O)c2ccc(F)cc2)nc2ccccc21 | -33.9%
CCOC(=O)CSc1nc(-c2ccncc2)ccc1C#N | -61.6%
COc1ccc(/C=C/c2nc(-c3ccccc3O)n(-c3ccccc3)n2)cc1 | -2.17%
Cc1c(CNCCc2ccc(Cl)cc2)c(C(=O)O)c(C)n1Cc1ccccc1 | -50.1%

Structure (SMILES) | hERG current change (%, negative = inhibition) at 10uM
O=C(Nc1ccccc1)c1cc(-n2cnnc2)ccc1Cl | 9.46%
Cc1cccn2c(=O)c3cc(C(=O)NC4CCCC4)c(=N)n(Cc4ccc(F)cc4)c3nc12 | -68.2%
CC(NC(=O)COc1ccccc1)C(c1cccs1)N1CCCC1 (stereo not shown) | -2.64%
O=C(Nc1ccc(F)cc1F)c1cncc(Br)c1 | -3.88%
CN(C)C(=O)c1ccccc1Sc1ccc(Cl)cc1Cl | -70.4%
COc1ccc(N2CCc3c(C)nc4c(OC)cc(OC)cc4c32)cc1 | -75%
CCOC(=O)c1ccc2c(c1)n(CC)c(C)[n+]2CC.[I-] | 23.7%
COc1ccc(COc2ccsc2C(=O)Nc2ccc(Cl)cc2)cc1 | 7.17%
CC1CCC(NC(=O)CNC(=O)c2cccs2)CC1 (stereo not shown) | 7.33%
CC1CC(C)CN(C(=O)c2cc3ccccc3o2)C1 (stereo not shown) | -2.2%
O=C(Nc1ccc(Br)cc1F)c1ccc2c(c1)OCCO2 | 12.3%
CCn1c(CN2CCN(C(=O)c3ccco3)CC2)nc2c1c(=O)n(C)c(=O)n2C | -16.4%
COc1ccc(CCNC(=O)C2CCN(S(=O)(=O)c3c(C)noc3C)CC2)cc1OC | -16.9%
CN1C(=O)NC(c2ccccc2Cl)C2=C1CC(C)(C)CC2=O (stereo not shown) | 5.71%
COc1cc(S(=O)(=O)N2CCCCC2)ccc1NC(=O)c1ccncc1 | -30.8%
O=C(NS(=O)(=O)Nc1ccccn1)c1c[nH]c2ccccc12 | 15.4%
COCc1nnc(NC(=O)c2cccc(NC(=O)c3ccccc3)c2)s1 | -8.59%
Cc1ccccc1-n1c(Cc2cccs2)n[nH]c1=S | 14.3%
COc1ccc(F)cc1C(=O)C1CCCN(Cc2c(C)n(C)n(-c3ccccc3)c2=O)C1 (stereo not shown) | -11.5%
O=C(N/N=C/c1cc(Cl)cc([N+](=O)[O-])c1O)C(O)(c1ccccc1)c1ccccc1 | -53%
CN(C)CCOC(=O)c1cn(Cc2ccccc2)c2ccccc12.Cl | -59.1%
CCOC(=O)CNc1c(-c2ccccc2)nc2ccc(Cl)cn12 | -64.4%
